# According to PMC7862700, “An all-to-all approach to the identification of sequence-specific readers for epigenetic DNA modifications on cytosine”:
# Legend:
# Assay in all cases: DAPPL (digital affinity profiling via proximity ligation, sequencing); 10 mM Tris-HCl pH 7.5, 50 mM NaCl, 1 mM DTT, 4% glycerol, room temperature, 30 min; GST-TFs on glutathione beads, 16-mer random dsDNA library, 0.1% formaldehyde crosslink after washing; high values mean tight binding
# FLI1 = biological target: T1, FLI1 (Homo sapiens, UniProt Q01543 1-452); conditions: protein: recombinant; tags: N-terminal GST; dsDNA, one strand shown
# T1 sequence: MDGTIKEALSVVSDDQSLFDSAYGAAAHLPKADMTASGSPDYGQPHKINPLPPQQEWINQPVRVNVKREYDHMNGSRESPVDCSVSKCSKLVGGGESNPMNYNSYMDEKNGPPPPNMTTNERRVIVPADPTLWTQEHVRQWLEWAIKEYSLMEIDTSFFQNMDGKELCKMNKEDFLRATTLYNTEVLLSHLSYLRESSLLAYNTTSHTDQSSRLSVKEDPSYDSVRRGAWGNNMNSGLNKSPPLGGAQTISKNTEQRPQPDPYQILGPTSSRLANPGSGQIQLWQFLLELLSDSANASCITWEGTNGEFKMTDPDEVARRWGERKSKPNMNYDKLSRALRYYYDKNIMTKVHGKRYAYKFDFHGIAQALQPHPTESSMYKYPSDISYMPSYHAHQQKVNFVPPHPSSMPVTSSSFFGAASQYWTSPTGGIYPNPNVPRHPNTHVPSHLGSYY
# Outline: (§1)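 Pools of DNA-barcoded human transcription factors, expressed in yeast as GST fusions on glutathione beads and combined with a tag-only sample, were incubated with 200 nmole of a 16-mer random double-stranded DNA library. Incubation took 30 min at room temperature in Tris/NaCl/DTT/glycerol buffer and was followed by washing, 0.1% formaldehyde crosslinking, proximity ligation (BsaI/T4 ligase, 1 h, 37 °C), PCR amplification and sequencing on an Illumina NextSeq500. Binding signal is the ratio of a hexamer's read frequency for a factor to its frequency for the tag-only sample.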
# ELK1 = biological target: T2, ELK1 (Homo sapiens, UniProt P19419 1-428); conditions: protein: recombinant; tags: N-terminal GST; dsDNA, one strand shown
# T2 sequence: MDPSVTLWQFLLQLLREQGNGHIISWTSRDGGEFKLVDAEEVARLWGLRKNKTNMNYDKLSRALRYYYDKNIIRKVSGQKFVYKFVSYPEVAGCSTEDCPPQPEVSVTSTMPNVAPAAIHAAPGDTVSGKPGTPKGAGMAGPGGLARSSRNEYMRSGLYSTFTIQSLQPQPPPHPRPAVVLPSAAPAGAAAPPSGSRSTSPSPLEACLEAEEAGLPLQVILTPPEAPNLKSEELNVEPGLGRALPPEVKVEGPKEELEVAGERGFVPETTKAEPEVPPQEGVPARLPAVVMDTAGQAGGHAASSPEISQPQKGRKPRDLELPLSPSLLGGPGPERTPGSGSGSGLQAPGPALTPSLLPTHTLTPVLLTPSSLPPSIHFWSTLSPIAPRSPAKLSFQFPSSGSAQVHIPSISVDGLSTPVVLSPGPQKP
# Outline: as §1
# GABPA = biological target: T3, GABPA (Homo sapiens, UniProt Q06546 1-454); conditions: protein: recombinant; tags: N-terminal GST; dsDNA, one strand shown
# T3 sequence: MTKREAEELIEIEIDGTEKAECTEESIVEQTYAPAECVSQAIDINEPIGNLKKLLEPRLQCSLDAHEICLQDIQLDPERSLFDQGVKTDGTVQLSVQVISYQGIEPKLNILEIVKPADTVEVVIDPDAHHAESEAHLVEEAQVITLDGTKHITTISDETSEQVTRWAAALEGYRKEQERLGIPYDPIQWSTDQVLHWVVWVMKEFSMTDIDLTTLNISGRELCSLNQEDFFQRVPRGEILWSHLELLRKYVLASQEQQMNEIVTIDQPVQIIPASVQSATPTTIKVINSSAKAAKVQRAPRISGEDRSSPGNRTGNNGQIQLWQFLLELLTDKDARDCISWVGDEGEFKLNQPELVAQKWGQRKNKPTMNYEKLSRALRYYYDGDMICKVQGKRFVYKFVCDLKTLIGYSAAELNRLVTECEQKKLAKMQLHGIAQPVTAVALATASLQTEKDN
# Outline: as §1
# ERG = biological target: T4, ERG (Homo sapiens, UniProt P11308 1-479); conditions: protein: recombinant; tags: N-terminal GST; dsDNA, one strand shown
# T4 sequence: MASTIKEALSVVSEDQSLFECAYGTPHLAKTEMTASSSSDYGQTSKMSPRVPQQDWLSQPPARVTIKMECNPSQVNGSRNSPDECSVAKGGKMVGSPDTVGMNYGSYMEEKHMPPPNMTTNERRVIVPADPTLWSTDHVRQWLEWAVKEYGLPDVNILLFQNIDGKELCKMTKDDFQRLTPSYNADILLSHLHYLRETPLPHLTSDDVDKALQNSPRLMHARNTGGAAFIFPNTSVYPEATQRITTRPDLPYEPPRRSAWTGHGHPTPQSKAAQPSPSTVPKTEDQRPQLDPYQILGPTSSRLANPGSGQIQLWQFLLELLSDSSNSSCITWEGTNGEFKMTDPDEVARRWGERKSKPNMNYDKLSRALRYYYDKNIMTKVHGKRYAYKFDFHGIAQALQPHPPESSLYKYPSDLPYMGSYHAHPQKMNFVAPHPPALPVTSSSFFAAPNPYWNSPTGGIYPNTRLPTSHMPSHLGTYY
# Outline: as §1
# ELF1 = ELF1 (Homo sapiens, UniProt P32519 1-619); conditions: protein: recombinant; tags: N-terminal GST; dsDNA, one strand shown
# Outline: as §1
# EHF = biological target: T5, EHF (Homo sapiens, UniProt Q9NZC4 1-300); conditions: protein: recombinant; tags: N-terminal GST; dsDNA, one strand shown
# T5 sequence: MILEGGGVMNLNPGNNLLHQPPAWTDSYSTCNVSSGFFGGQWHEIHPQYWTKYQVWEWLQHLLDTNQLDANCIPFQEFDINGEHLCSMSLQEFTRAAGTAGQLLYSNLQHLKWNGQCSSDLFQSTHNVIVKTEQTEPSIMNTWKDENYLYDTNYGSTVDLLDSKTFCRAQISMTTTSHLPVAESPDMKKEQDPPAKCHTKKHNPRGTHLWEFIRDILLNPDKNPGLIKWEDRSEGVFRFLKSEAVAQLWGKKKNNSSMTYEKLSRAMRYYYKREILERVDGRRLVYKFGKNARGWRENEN
# Outline: as §1
# SPI1 = SPI1 (Homo sapiens, UniProt P17947 1-270); conditions: protein: recombinant; tags: N-terminal GST; dsDNA, one strand shown
# Outline: as §1
# SPIB = SPIB (Homo sapiens, UniProt Q01892 1-262); conditions: protein: recombinant; tags: N-terminal GST; dsDNA, one strand shown
# Outline: as §1
# ELK3 = biological target: T6, ELK3 (Homo sapiens, UniProt P41970 1-407); conditions: protein: recombinant; tags: N-terminal GST; dsDNA, one strand shown
# T6 sequence: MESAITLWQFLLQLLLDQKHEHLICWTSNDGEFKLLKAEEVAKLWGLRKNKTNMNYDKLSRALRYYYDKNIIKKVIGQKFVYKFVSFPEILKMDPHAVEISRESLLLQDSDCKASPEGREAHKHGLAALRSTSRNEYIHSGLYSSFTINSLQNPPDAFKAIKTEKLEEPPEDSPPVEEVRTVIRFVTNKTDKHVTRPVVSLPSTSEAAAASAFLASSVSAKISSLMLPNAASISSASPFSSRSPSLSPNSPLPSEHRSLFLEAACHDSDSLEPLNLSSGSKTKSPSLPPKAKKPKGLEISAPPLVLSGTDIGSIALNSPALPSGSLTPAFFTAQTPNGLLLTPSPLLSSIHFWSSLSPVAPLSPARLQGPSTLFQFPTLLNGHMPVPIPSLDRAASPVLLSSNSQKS
# Outline: as §1
# FEV = biological target: T7, FEV (Homo sapiens, UniProt Q99581 1-238); conditions: protein: recombinant; tags: N-terminal GST; dsDNA, one strand shown
# T7 sequence: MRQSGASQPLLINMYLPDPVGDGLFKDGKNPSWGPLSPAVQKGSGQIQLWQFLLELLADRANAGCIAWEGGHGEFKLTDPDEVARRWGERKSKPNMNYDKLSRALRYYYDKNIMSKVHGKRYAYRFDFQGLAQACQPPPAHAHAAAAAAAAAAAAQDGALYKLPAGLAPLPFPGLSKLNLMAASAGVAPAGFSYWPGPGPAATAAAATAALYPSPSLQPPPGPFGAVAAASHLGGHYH
# Outline: as §1
# ETV5 = ETV5 (Homo sapiens, UniProt P41161 1-510); conditions: protein: recombinant; tags: N-terminal GST; dsDNA, one strand shown
# Outline: as §1
# HSF1 = HSF1 (Homo sapiens, UniProt Q00613 1-529); conditions: protein: recombinant; tags: N-terminal GST; chain copies: 3; dsDNA, one strand shown
# Outline: as §1
# SPIC = biological target: T8, SPIC (Homo sapiens, UniProt Q8N5J4 1-248); conditions: protein: recombinant; tags: N-terminal GST; dsDNA, one strand shown
# T8 sequence: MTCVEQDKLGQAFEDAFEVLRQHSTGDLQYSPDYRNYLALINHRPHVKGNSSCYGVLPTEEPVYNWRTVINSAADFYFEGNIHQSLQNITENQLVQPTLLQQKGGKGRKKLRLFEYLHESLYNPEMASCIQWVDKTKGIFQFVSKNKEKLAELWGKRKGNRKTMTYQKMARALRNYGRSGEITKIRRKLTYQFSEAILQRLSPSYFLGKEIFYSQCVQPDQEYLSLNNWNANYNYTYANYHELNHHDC
# Outline: as §1
# ELF4 = ELF4 (Homo sapiens, UniProt Q99607 1-663); conditions: protein: recombinant; tags: N-terminal GST; dsDNA, one strand shown
# Outline: as §1
# ELK4 = biological target: T9, ELK4 (Homo sapiens, UniProt P28324-2 1-405); conditions: protein: recombinant; tags: N-terminal GST; dsDNA, one strand shown
# T9 sequence: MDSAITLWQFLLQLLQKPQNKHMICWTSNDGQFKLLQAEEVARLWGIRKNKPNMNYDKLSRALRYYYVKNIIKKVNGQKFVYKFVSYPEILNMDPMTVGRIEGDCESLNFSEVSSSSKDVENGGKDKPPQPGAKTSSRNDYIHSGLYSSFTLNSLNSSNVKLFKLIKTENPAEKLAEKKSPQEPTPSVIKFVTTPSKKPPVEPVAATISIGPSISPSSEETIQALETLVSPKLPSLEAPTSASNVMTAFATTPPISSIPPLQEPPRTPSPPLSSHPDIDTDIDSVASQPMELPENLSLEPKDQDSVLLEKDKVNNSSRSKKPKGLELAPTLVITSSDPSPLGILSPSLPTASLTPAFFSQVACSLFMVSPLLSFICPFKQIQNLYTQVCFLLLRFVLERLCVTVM
# Outline: as §1
# ETV2 = biological target: T10, ETV2 (Homo sapiens, UniProt O00321 1-342); conditions: protein: recombinant; tags: N-terminal GST; dsDNA, one strand shown
# T10 sequence: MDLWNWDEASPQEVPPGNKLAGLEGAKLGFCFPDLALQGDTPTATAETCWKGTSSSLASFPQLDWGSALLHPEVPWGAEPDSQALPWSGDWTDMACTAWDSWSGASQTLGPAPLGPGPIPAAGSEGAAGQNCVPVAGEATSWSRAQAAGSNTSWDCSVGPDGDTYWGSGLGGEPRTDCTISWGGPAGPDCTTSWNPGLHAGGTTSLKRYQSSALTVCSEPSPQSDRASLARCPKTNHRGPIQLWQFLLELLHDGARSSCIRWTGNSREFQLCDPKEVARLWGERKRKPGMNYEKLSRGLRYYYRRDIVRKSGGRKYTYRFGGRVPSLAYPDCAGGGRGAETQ
# Outline: as §1
# ELF3 = biological target: T11, ELF3 (Homo sapiens, UniProt P78545 1-371); conditions: protein: recombinant; tags: N-terminal GST; dsDNA, one strand shown
# T11 sequence: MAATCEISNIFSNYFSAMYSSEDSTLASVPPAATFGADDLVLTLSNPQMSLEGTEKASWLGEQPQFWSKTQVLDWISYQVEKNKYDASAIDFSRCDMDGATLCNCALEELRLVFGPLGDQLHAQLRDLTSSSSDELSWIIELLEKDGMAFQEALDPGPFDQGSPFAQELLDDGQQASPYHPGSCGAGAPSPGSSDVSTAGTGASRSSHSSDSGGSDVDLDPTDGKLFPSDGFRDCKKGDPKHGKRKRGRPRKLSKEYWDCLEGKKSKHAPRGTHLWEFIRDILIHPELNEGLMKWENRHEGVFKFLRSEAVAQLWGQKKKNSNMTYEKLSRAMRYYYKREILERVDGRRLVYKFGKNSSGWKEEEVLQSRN
# Outline: as §1
# CRX = CRX (Homo sapiens, UniProt O43186 1-299); conditions: protein: recombinant; tags: N-terminal GST; dsDNA, one strand shown
# Outline: as §1
# ETV1 = ETV1 (Homo sapiens, UniProt P50549 1-477); conditions: protein: recombinant; tags: N-terminal GST; dsDNA, one strand shown
# Outline: as §1
# ETV1, sequence (P50549 whole entry): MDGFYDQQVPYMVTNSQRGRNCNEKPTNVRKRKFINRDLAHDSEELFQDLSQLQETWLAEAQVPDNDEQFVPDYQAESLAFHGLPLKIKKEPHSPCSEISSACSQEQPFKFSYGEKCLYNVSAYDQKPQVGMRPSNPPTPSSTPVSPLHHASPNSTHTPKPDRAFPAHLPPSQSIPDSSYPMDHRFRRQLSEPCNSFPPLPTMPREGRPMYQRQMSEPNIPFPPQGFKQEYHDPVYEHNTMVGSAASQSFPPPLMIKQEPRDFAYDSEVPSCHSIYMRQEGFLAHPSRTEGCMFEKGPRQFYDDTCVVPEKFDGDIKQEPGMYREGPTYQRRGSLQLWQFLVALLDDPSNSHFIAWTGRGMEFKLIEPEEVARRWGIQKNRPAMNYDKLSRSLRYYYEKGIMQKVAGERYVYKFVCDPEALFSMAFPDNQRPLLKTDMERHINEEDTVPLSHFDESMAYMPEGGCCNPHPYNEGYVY
# HSF1, sequence (Q00613 whole entry): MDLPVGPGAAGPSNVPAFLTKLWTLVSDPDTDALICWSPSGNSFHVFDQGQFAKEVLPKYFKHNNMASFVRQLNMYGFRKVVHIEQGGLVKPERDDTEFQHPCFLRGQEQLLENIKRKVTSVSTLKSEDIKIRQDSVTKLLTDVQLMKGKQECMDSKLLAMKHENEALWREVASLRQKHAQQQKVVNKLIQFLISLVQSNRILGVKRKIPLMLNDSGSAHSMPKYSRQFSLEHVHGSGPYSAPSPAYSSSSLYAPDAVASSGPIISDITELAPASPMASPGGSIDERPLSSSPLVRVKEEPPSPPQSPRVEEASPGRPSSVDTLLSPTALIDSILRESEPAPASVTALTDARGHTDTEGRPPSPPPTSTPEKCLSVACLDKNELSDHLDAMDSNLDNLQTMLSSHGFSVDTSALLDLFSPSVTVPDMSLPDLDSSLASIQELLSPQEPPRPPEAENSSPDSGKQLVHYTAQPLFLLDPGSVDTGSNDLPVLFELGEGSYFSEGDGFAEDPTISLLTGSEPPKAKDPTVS
# ELF4, sequence (Q99607 whole entry): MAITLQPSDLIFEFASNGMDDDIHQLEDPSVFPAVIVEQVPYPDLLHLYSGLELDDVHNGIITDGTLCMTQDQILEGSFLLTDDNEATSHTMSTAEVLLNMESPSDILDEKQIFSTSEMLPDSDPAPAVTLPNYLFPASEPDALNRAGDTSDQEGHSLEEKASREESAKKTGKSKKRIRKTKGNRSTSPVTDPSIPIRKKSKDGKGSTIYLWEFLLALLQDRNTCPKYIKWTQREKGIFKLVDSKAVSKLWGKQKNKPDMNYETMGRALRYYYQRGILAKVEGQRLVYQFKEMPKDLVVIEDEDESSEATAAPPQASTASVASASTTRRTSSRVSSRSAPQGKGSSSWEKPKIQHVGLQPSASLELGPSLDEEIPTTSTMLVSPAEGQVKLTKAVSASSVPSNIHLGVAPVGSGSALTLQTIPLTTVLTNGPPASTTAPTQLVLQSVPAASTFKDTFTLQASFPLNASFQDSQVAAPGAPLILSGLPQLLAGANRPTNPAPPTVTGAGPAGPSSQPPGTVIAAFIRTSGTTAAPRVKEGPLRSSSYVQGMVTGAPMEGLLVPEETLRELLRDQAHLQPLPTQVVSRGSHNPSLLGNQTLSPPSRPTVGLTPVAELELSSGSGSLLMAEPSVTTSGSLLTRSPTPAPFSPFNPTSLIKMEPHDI
# ETV5, sequence (P41161 whole entry): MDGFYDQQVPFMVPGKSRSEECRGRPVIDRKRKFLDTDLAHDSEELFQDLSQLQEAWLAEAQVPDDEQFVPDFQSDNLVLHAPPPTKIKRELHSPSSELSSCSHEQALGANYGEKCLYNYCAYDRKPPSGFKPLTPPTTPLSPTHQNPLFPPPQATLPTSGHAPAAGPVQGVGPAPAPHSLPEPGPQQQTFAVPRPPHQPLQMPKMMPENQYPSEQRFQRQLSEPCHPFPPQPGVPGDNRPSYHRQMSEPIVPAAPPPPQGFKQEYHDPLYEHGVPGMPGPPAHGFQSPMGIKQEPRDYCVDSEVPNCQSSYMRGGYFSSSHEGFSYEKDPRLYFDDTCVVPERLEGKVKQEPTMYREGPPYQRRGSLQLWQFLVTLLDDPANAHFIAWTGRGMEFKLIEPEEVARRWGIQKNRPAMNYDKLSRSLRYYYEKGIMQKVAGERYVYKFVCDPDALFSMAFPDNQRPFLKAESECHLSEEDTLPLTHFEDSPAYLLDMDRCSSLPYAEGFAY
# SPIB, sequence (Q01892 whole entry): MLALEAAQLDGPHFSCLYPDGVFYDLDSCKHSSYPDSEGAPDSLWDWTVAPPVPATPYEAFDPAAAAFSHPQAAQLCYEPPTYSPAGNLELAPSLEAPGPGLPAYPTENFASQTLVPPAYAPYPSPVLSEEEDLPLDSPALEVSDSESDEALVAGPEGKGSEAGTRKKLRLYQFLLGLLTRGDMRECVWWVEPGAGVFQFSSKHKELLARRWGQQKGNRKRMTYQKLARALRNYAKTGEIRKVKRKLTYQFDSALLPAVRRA
# ELF1, sequence (P32519 whole entry): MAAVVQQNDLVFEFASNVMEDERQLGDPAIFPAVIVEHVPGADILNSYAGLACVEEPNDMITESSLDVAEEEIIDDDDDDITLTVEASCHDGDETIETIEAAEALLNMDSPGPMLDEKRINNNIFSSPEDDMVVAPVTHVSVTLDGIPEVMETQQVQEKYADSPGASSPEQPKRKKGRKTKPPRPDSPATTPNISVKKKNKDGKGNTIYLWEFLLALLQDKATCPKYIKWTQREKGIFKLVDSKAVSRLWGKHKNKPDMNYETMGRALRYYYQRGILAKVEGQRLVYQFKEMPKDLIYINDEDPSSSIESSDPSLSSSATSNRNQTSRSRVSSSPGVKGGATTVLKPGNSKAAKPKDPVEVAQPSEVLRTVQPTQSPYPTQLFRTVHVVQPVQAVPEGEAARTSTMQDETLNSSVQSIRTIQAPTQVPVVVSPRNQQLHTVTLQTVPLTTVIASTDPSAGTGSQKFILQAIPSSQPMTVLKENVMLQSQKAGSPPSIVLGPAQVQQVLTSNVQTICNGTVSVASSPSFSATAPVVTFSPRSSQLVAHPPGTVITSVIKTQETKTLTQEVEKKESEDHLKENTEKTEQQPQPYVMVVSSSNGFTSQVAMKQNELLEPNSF
# CRX, sequence (O43186 whole entry): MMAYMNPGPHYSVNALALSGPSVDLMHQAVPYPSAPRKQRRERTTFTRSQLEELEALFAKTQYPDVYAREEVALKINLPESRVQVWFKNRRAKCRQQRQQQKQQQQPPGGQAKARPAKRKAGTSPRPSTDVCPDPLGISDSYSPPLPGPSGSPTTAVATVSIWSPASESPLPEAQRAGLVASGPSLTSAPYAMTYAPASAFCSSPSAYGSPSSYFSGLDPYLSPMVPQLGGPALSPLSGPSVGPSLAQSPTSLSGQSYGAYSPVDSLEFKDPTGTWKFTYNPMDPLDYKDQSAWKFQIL
sequence,measurement,setting,value
ACTCTT,binding signal,FLI1,"1.17 fold enrichment (6-mer frequency, TF over GST control)"
same,binding signal,ELK1,"1.24 fold enrichment (6-mer frequency, TF over GST control)"
same,binding signal,GABPA,"1.22 fold enrichment (6-mer frequency, TF over GST control)"
same,binding signal,ERG,"1.24 fold enrichment (6-mer frequency, TF over GST control)"
same,binding signal,ELF1,"1.25 fold enrichment (6-mer frequency, TF over GST control)"
same,binding signal,EHF,"1.2 fold enrichment (6-mer frequency, TF over GST control)"
same,binding signal,SPI1,"1.19 fold enrichment (6-mer frequency, TF over GST control)"
same,binding signal,SPIB,"1.25 fold enrichment (6-mer frequency, TF over GST control)"
same,binding signal,ELK3,"1.47 fold enrichment (6-mer frequency, TF over GST control)"
same,binding signal,FEV,"1.18 fold enrichment (6-mer frequency, TF over GST control)"
same,binding signal,ETV5,"1.29 fold enrichment (6-mer frequency, TF over GST control)"
same,binding signal,HSF1,"1.12 fold enrichment (6-mer frequency, TF over GST control)"
same,binding signal,SPIC,"1.3 fold enrichment (6-mer frequency, TF over GST control)"
same,binding signal,ELF4,"1.26 fold enrichment (6-mer frequency, TF over GST control)"
same,binding signal,ELK4,"1.35 fold enrichment (6-mer frequency, TF over GST control)"
same,binding signal,ETV2,"1.31 fold enrichment (6-mer frequency, TF over GST control)"
same,binding signal,ELF3,"1.14 fold enrichment (6-mer frequency, TF over GST control)"
same,binding signal,CRX,"1.19 fold enrichment (6-mer frequency, TF over GST control)"
same,binding signal,ETV1,"1.33 fold enrichment (6-mer frequency, TF over GST control)"
